Source: PubChem
DT40 TDP1 no CPT = qHTS for Inhibitors of human tyrosyl-DNA phosphodiesterase 1 (TDP1): qHTS in cells in absence of CPT. Potency, µM (titrated, usually from 46.2 µM), for the others: top-dose activity change, negative = growth inhibition, usual class: inhibitors. DT40 Tdp1-/- hTDP1 cells, no CPT, ATP luminescence, 48 h. 420,000 tested, 15% active; also: potency is read from the fitted curve at half-maximal effect; nearly all actives have a fitted effect of over 55% in size
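Chicken DT40 Tdp1-/- cells stably complemented with human TDP1 were seeded at 400 cells/well with DMSO in place of 20 nM camptothecin. After compound pinning, cells grew at least 48 hr at 37 °C; viability read by CellTiter-Glo luminescence.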
Gal4-VP16 FLuc = Gal4-VP16 reporter inhibition counter-screen; Drosophila S2 Gal4-VP16 UAS-luciferase, luminescence, 20 h; Potency, µM (series often up to 53.6 µM), inactives show at the highest dose activity, negative = inhibition, usual class: inhibitors; 310,000 tested, 3.5% active; AID 2546;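 also: Gal4-VP16 expression switched on by copper sulfate through the metallothionein promoter; potency is read from the fitted curve at half-maximal effect; nearly all actives have a fitted effect of over 50% in size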
RORg inh = inhibitors of mouse ROR gamma transcriptional activity. P51450. Drosophila S2 Gal4-RORgamma UAS-luciferase reporter, 20 h. Potency, µM (doses to about 53.6 µM), for the others: at the highest dose activity change, negative = inhibition, most hits filed as inhibitors. 310,000 tested, 5.4% active; also: potency is read from the fitted curve at half-maximal effect; nearly all actives have a fitted effect of over 60% in size
Target sequence (P51450 whole entry, looked up, the tested form may be a part): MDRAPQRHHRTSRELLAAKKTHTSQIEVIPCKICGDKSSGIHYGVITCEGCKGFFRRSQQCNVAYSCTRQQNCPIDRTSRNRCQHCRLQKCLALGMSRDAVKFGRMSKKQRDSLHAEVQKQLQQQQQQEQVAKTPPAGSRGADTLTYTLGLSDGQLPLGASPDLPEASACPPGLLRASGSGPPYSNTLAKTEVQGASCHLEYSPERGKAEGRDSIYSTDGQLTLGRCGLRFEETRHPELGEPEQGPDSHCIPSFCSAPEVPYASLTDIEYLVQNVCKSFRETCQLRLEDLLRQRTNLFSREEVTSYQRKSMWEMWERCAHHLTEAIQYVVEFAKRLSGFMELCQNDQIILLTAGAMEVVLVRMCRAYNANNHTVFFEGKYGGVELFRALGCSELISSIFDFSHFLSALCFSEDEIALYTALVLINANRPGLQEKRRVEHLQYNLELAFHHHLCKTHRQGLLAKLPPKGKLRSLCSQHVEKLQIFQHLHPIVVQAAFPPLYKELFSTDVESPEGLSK
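Schneider cells (Drosophila), stable Gal4 DBD–ROR gamma + UAS-luc; 1 hr cmpd preincubation; Cu2+ induction 700 uM final; 20 hr ambient; luminescence.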
ELG1 repair inh = inhibitors of ELG1-dependent DNA repair in HEK293T cells | HEK293T ELG1-luciferase reporter, luminescence, 16 h; DNA damage induced by 5-fluorouridine | Potency, µM (top dose mostly 46.1 µM), inactives show at the top dose activity change, negative = inhibition, usual class: inhibitors | 330,000 tested, 2.3% active | AID 504467; also: potency is read from the fitted curve at half-maximal effect; nearly all actives have a fitted effect of over 55% in size
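Quantitative HTS, concentration-response format. 2,000 cells/well co-treated with 5-fluorouridine and compound, 16 hr in 5% CO2 at 37 °C; ONE-Glo luminescence read after 30 min.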
IL1B secr inh = inhibitors of inflammasome signaling (IL-1 beta secretion); THP-1 LPS/ATP IL-1B secretion, AlphaLISA, 16 h; stronger effect = lower value; activity change, % at 57.5 µM; 360,000 tested, 4.7% active; AID 743279; in the data active = activity change below about -50%; inconclusive = mostly about -30% to -49%
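THP-1 cells pretreated 1 hr with compounds (up to 57.5 uM final), then stimulated with LPS (250 ng/mL final) plus ATP (1.25 mM final); secreted IL-1B measured by AlphaLISA after 16 hr, decreased signal indicating inhibition.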
TDP1 cell CPT = DT40-hTDP1 cell growth loss with CPT | chicken DT40 Tdp1-/-;hTDP1 cells + 20 nM CPT, ATP luminescence, 48 h | AID 686979 | Potency, µM (doses to about 46.2 µM), inactives show top-dose activity change, negative = growth inhibition, hits mostly inhibitors | 420,000 tested, 12% active; also: potency is read from the fitted curve at half-maximal effect; nearly all actives have a fitted effect of over 55% in size
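Cell growth measured by CellTiter-Glo luminescence after a minimum 48 h, 37 C compound exposure with 20 nM CPT in Tdp1-knockout DT40 cells stably expressing hTDP1, seeded 400/well; qHTS titration format.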
Active calls of the source: *; u = inconclusive; x = not tested or not shown; [ ] = dose if it differs, or a comment. An excerpt weighted towards active compounds, which were near 21% of everything screened. Unless noted, calls follow the shape of the dose curve; as a rule, active = well fitted curve in the direction sought with a large enough effect; inconclusive = small, poorly fitted or top-dose-only effect, or another doubt; inactive = no such curve, though single readings can be large; an effect the other way counts as inactive or inconclusive. % is scaled to controls: 0 for no effect and ±100 for the full control effect.

SMILES | DT40 TDP1 no CPT | Gal4-VP16 FLuc | RORg inh | ELG1 repair inh | IL1B secr inh | TDP1 cell CPT
O=S(=O)(NC1CC1)c1ccc(Br)cc1N1CCC[C@H]1CO | u | x | x | x | 0 | u
O=C(/C=C/c1ccc(S(=O)(=O)N2CCOCC2)cc1)N1CCN(c2ccccc2)CC1 | 1µM* | -17% | 19% | u | -25 | 12µM*
O=c1oc(=O)c2ccccc2c2ccccc12 | -1% | x | x | x | 9 | 9%
Cc1ccc2nsnc2c1NC(=S)NC(=O)c1ccco1 | -8% | -12% | -19%[10 µM] | 9% | -6 | 13%
COc1ccc(OCC(=O)N2CCN(c3nnc(-c4ccccc4)c4ccccc34)CC2)cc1 | 18µM* | u | u | 16µM* | -66* | 16µM*
CN(C)c1nc(N)nc(CSc2nc3cc(Cl)ccc3o2)n1 | 2% | 24% | 4% | u | 50 | -19%
Cc1ccccc1OCCCCCCN1CCNCC1 | 16µM* | x | x | x | -74* | 23µM*
C=CCc1ccc(OCCCN2CCCC(C)C2)c(OC)c1 (configuration not stated) | u | -3% | -11% | 15% | 8 | -5%
COc1ccc(CC(=O)NCCc2sc(-c3ccc(Cl)cc3)nc2C)cc1OC | 21µM* | x | x | x | x | u
O=C(NC1CCCC(C(F)(F)F)C1)c1ccc([N+](=O)[O-])o1 (configuration not stated) | 18µM* | x | x | -21% | -98* | u
Cn1c(CNC(=O)OC(C)(C)C)n[nH]c1=S | 4% | -3% | u | 19% | -12 | 9%
N#Cc1cc2c(nc1SCC(O)CS(=O)(=O)Cc1ccc(Cl)cc1)CCCC2 (configuration not stated) | u | 7% | 12% | u | -61* | u
Cc1ccc(CN2CCC(CNC(=O)c3cnn(-c4ccccc4)c3C3CCN(C(=O)OC(C)(C)C)CC3)CC2)cc1 | 15µM* | x | x | x | x | 15µM*
CCOc1ccc(CNC(=S)N/N=C\c2ccc([N+](=O)[O-])cc2)cc1 | 8.2µM* | 2.8µM* | 1.3µM* | -17% | -2 | 16µM*
COc1ccc(S(=O)(=O)NC(=O)C2(C)CCN2C(=O)Cc2cccc3ccccc23)cc1 (configuration not stated) | -5% | x | x | x | 24 | 4%
COc1ccc(-c2cc(C)no2)cc1S(=O)(=O)NCCCN1CCN(c2ccccc2)CC1 | 23µM* | -2% | -4% | u | -9 | u
Cc1ccc2cc3c(N)c4c(C)ccc(C)c4nc3nc2c1 | u | -2% | -18% | 25% | 20 | u
Cn1ncc(SCc2ccccc2)c(Cl)c1=O | 10µM* | 16µM* | u | 8.2µM* | x | 9.2µM*
CCCn1c(SCC(=O)Nc2cccc(C)n2)nc2c1c(=O)n(C)c(=O)n2C | u | 0% | 18% | u | 22 | 18µM*
CSCCC(NC(=O)C1CCCCC1)C(=O)Nc1ccc(F)c(Cl)c1 (configuration not stated) | -27% | x | x | x | x | u
Cc1cc(NC(=O)COC(=O)Cn2[nH]c(=O)c3ccccc3c2=O)c([N+](=O)[O-])cc1C | 0% | x | x | 15% | 19 | 2%
CCOc1ccc(NC(=O)CSC2=Nc3ccccc3C3=NC(CCC(=O)NCc4ccccc4)C(=O)N23)cc1 (configuration not stated) | 16µM* | x | x | x | x | u
COCCN(CCOC)S(=O)(=O)c1ccc(C(=O)Nc2nc(C)c(C(C)=O)s2)cc1 | 3% | 20% | 9% | u | 20 | -6%
CCN1CCN(CCCNC(=O)c2ccc(/C=C3/Sc4ccccc4N(Cc4ccccc4F)C3=O)cc2)CC1 | 15µM* | u | u | 7% | u | 16µM*
CC(C)C(=O)N1CCC1(C)C(=O)NCc1cc(Cl)ccc1F (configuration not stated) | -26% | x | x | x | -18 | -14%
SMILES | DT40 TDP1 no CPT | Gal4-VP16 FLuc | RORg inh | ELG1 repair inh | IL1B secr inh | TDP1 cell CPT
Cc1cccc(N=C2NN=C(c3ccc4c(c3)OCCO4)CS2)c1 | -12% | u | 7.9µM* | u | -3 | -8%
O=C1c2[nH]nc(-c3ccccc3O)c2C(c2ccc(Cl)cc2)N1CCc1ccccc1 (configuration not stated) | 16µM* | x | x | x | x | 21µM*
Cc1[nH]c2ccccc2c1C(C[N+](=O)[O-])c1cccs1 (configuration not stated) | u | -4% | 40% | u | -96* | u
COc1cccc(CN(C)C(=O)c2ccc(OCC(=O)N3CCOCC3)c(OC)c2)c1 | 19% | x | x | 14% | 10 | 5%
O=C(NCC1CCCO1)C(C(=O)c1ccccc1)n1ccccc1=O (configuration not stated) | 10µM* | -7% | -30% | 13% | 8 | u
COc1ccc(C(=O)/C(C#N)=N/Nc2ccc([N+](=O)[O-])cc2)cc1 | 0.52µM* | 3.5µM* | 5.6µM* | 1.3µM* | 77 | 0.58µM*
FC(F)(F)c1cc(CN2CC[C@@]3(CCCNC3)C2)cc(C(F)(F)F)c1 | 15µM* | 6% | -9% | x | x | u
COc1ccc(S(=O)(=O)NC(=O)C2(C)CCN2C(=O)C2(c3ccc(Cl)cc3)CCC2)cc1 (configuration not stated) | -8% | x | x | x | 50 | 1%
COc1cc2c(=O)c(S(=O)(=O)c3ccc(F)cc3)cn(Cc3ccccc3C)c2cc1OC | 18µM* | x | x | x | x | 16µM*
Cc1ccnc(NC(=O)C(C)N2C(=O)c3ccccc3S2(=O)=O)c1 (configuration not stated) | 4% | x | x | u | 1 | 3%
CC(C)COP(=O)(OCC(C)C)C(O)c1ccc(F)cc1 (configuration not stated) | -18% | -1% | -19% | -2% | 2 | -15%
CCOC(=O)/C=C1\CN(Cc2ccc(OC)cc2)S(=O)(=O)c2ccc(C(F)(F)F)cc21 | 11µM* | x | x | x | x | 13µM*
CCOc1ccccc1C(=O)Nn1c(C2CCC2)nc2ccccc2c1=O | 23µM* | 0% | -1% | u | 16 | 9.2µM*
